Compound activity as filed in PubChem BioAssay.
JMJD2A Tudor = blocks the human JMJD2A Tudor domain | O75164 | AlphaScreen JMJD2A-Tudor / H3K4me3 peptide binding | Potency, µM (series often up to 114 µM), for inactives: top-dose activity change, negative = inhibition, most hits filed as inhibitors | hit rate 4.4% among 390,000 | AID 504339; also: % is scaled to controls: 0 for no effect and ±100 for the full control effect; nearly all actives have a fitted effect of over 50% in size
Sfp inh = Sfp phosphopantetheinyl transferase inhibition. Q9F4F7. Biochemical Sfp PPTase activity, qHTS. Potency, µM, inactives show largest response in the series, negative = inhibition, usual class: inhibitors. hit rate 3.5% among 310,000. AID 1490;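 also: the enzyme is Sfp with the accession as filed and its product quenches rhodamine fluorescence; 0% = enzyme reaction without inhibitor and -100% = no enzyme wells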
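Step 1, compound plus 15 nM Sfp-PPTase, 15 min, room temperature. Step 2, add rhodamine-CoA (5 uM) and BHQ-2-YbbR (12.5 uM). Step 3, read 525/598 nm fluorescence at 0 and 30 min.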
G9a block = G9a (human) methyltransferase inhibition; hit rate 8.8% among 350,000; Potency, µM (doses to about 102 µM), without a hit: at the highest dose activity, negative = inhibition, actives largely listed as inhibitors; G9a H3K9 monomethylation, AlphaScreen, 2 h; also: % is scaled to controls: 0 for no effect and ±100 for the full control effect; nearly all actives have a fitted effect of over 75% in size
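Signal arises when biotinylated H3K9 peptide, once monomethylated, bridges streptavidin donor and antibody-captured acceptor beads. Enzyme at 20 nM was preincubated 15 min with test compounds; peptide 500 nM and SAM 20 uM then reacted for 2 h.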
PLK1 PBD inh = PLK1 (human) polo-box domain binding inhibition; hit rate 2.8% among 360,000; P53350; Potency, µM, for the others: max response, negative = inhibition, usual class: inhibitors; AID 720504; Plk1 PBD binding of FITC phosphopeptide, fluorescence polarization; also: series mostly up to about 57 µM; % is scaled to controls: 0 for no effect and ±100 for the full control effect; nearly all actives have a fitted effect of over 65% in size
BAZ2B block = inhibitors of human BAZ2B bromodomain; hit rate 4.4% among 360,000; AlphaScreen BAZ2B-H3K14Ac peptide displacement; Q9UIF8; Potency, µM (doses to about 114 µM), without a hit: top-dose activity change, negative = inhibition, usual class: inhibitors; AID 504333; also: % is scaled to controls: 0 for no effect and ±100 for the full control effect; nearly all actives have a fitted effect of over 60% in size
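Multi-concentration screen (max 110 uM) measuring displacement of acetylated histone H3 peptide from BAZ2B by AlphaScreen, using 50 nM protein, 50 nM peptide and 10 ug/mL streptavidin donor plus Ni-chelate acceptor beads.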
HP1b binding inh = inhibitors of HP1-beta chromodomain binding to methylated histone tails. AlphaScreen HP1-beta / biotin-H3K9me3 peptide binding. AID 540317. hit rate 0.56% among 390,000. Potency, µM (titrated, usually from 114 µM), for inactives: at the highest dose activity change, negative = inhibition, usual class: inhibitors; also: nearly all actives have a fitted effect of over 70% in size
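HP1-beta protein (50 nM final) preincubated 30 min at room temperature with biotinylated H3(1-18)K9me3 peptide (50 nM) in PBS pH 7.4, 0.01% Tween-20, then compound added for 30 min. AlphaScreen streptavidin donor/nickel chelate acceptor beads (10 ug/mL final), 30 min dark, luminescence read.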
* = called active by the depositor; ? = inconclusive; · = not tested or not shown; [ ] = another dose, or the depositor's remark. An excerpt weighted towards active compounds, which were near 12% of everything screened. Calls follow the shape of the dose curve; as a rule, active = well fitted curve in the direction sought with a large enough effect; inconclusive = small, poorly fitted or top-dose-only effect, or another doubt; inactive = no such curve, though single readings can be large; an effect the other way counts as inactive or inconclusive. Potency is read from the fitted curve at half-maximal effect.

SMILES | JMJD2A Tudor | Sfp inh | G9a block | PLK1 PBD inh | BAZ2B block | HP1b binding inh
N/C(Cn1cncn1)=N\NC(=O)c1ccc(Cl)cc1Cl | 13µM* | 0% | 8.9µM* | -27% | -21% | ?
NC(=O)c1c(NC(=O)c2cccnc2Cl)sc2c1CCCC2 | -3% | 1% | 18µM* | -15% | -5% | 17%
Cc1nnc(SCc2ccccc2Cl)c2cc3occc3n12 | ? | · | 13µM* | · | 28µM* | -14%
Cc1ccc(S(=O)(=O)Nc2nc3n(n2)C(c2ccccc2Cl)C=C(c2ccccc2)N3)cc1 (stereo not given) | -9% | · | ? | · | -27% | 51%
Cc1ccc2cc(CN(CC3CCCO3)C(=S)NCc3ccco3)c(=O)[nH]c2c1 (stereo not given) | -20% | 45µM* | ? | -16% | -34% | ?
Cc1ccn2cc(-c3ccc(O)c(O)c3)nc2c1 | 40µM* | 50µM* | 8.9µM* | -6% | 71µM* | ?
O=S(=O)(c1ccc(Cl)s1)N1CCN(C/C=C/c2ccccc2)CC1 | 1µM* | -27% | 14µM* | -6% | ? | ?
CCCCN(C(=O)CSCC(=O)Nc1cccc(C)c1)c1c(N)n(CCCC)c(=O)[nH]c1=O | -8% | · | 20µM* | -2% | 17% | 21%
CCOc1cc(/C=C(\C#N)C(=O)Nc2ccccc2C(=O)O)ccc1OC(=O)c1ccc(C)cc1 | 50µM* | -12% | · | 19µM* | 2% | 14%
O=C(CCCN1C(=O)C(c2ccccc2)Oc2cccnc21)NCCc1ccc(Cl)cc1 (stereo not given) | -13% | -2% | 2%[0.0925 µM] | -15% | 0% | 20%
O=C(CSc1ncc(C(F)(F)F)cc1Cl)N1CCNC1=O | -2% | · | · | 27µM* | · | 47%
Cc1ccc(NC(=O)CN2CCc3ccccc3C2)cc1S(=O)(=O)N(C)C | 3.2µM* | -33% | 10µM* | -17% | 50µM* | ?
C=CCC(C)(O)c1cccc(Br)c1 (stereo not given) | · | 15% | · | · | · | ·
C[C@H](CC[C@@H]1OC1(C)C)C1CC[C@H]2[C@@H]3CC=C4C[C@@H](O)CC[C@]4(C)[C@H]3CC[C@]12C (stereo not given in full) | · | 10% | 30%[59 µM] | · | · | ·
S=c1[nH]nc(CNc2ccc(Cl)cc2)n1Cc1ccccc1 | -2% | 7% | ? | -11% | -34% | 20%
COc1cc2c(O)c3c(c(-c4ccc5c(c4)OCO5)c2cc1OC)C(=O)OC3 | -20% | -28% | · | -16% | -7% | 13%
CC1CNC(=S)N(c2ccccc2)C1=O (stereo not given) | -8% | · | · | 5% | · | 24%
Cc1cn([C@H]2C[C@H](O)[C@@H](CNCc3cccn3-c3ccncc3)O2)c(=O)[nH]c1=O | · | · | · | 1.1µM* | · | ·
O=C(COc1ccccc1F)NC12CC3CC(CC(C3)C1)C2 | -15%[11.4 µM] | 11% | 56% | 30µM* | 0% | 27%
CCc1ccc2[nH]c(=O)c(C(c3nnnn3CC3CCCO3)N3CCCc4ccccc43)cc2c1 (stereo not given) | ? | 8.9µM* | ? | -2% | 50µM* | -16%
COc1cc(C(CCN2CCCC2)c2c(OC)cc(OC)c3c(-c4ccccc4)cc(=O)oc23)cc(OC)c1OC (stereo not given) | ? | -14% | 19%[59 µM] | -9% | -18% | -2%
O=[S+]([O-])(c1ccc2nsnc2c1)N1CCN([S+](=O)([O-])c2c(F)cccc2F)CC1 | -12% | · | · | · | · | ·
c1ccc(CCNc2ccc3nncn3n2)cc1 | -19% | -14% | -38% | 2% | 16% | 24%
O=C(CN1CCN(Cc2ccccc2Cl)C1=O)N1CCCCCC1 | -21% | 17% | -4% | -5% | -24% | 27%
O=C(Nc1nc(-c2ccco2)c(-c2ccco2)s1)c1cnccn1 | -34% | · | 10µM* | -12% | ? | 0%
O=C(NC(=S)Nc1ccc(S(=O)(=O)Nc2ccccc2)cc1)C1CC1 | -21% | 5% | 14µM* | -27% | -31% | -4%
Cc1ccc2c(CC(=O)Nc3c(C(=O)c4ccc(F)cc4)oc4ccccc34)coc2c1C | -7% | · | 10%[59 µM] | · | 4% | 59%
Cc1cccc(NC(=O)c2ccc(N(Cc3ccccc3)S(C)(=O)=O)cc2)c1 | -19% | · | ? | · | -3% | 6%
